Hit rate of the full screen: of about 53,000 sequences, about 3,700 (7%) were called active. The sample as a whole holds a higher share of actives than the screen did. Values without a mark were called inactive.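 Rule for the calls: active = gene knockdowns whose robust z-score for IL-1 alpha signal is at least 2 or at most -2, so actives lie on both sides; inactive = the rest.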

69 sequences from PubChem BioAssay AID1508600 (Functional Genomics Laboratory (NCATS/FGL), 2020) can be followed below.

The assay can be described thus: Components of the Cytosolic LPS Sensing Pathway: Gene Identification via Genome-wide siRNA Screen.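 Note: robust z of the log signal after scaling to non-targeting control siRNA wells of the plate.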 To be noted: RAW264.7 macrophages, IL-1a HTRF, actives lie on both sides, screened at 100 nM (by protocol), cells primed 5 h with Pam3CSK4 first. In a few lines: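 Cells (RAW264.7, 1×10^4 per well) were transfected with siRNA at 100 nM and cultured 48h at 37 degrees C. Pam3CSK4 was added for 5 hours; LipidA transfection followed for 24 hour. IL-1a was then measured by HTRF.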
(TR-FRET usually uses a lanthanide donor and a delayed reading to cut background.)
On to GAGCCAUAUACCUCGUCCUTT against Mier2, for which the z-score was -0.531.
For the sequence GGCCGUAAUAUCUCCUCCUTT against Krt13, the z-score was 1.41.
For CCAGAAUACUGGGAUACAATT against B4galnt3, the z-score is -0.577.
Consider GGCCAAUCUCACCUGGACATT against Man2b1, for which the z-score is -0.421.
With GCGAUUCAGAGACCUAUGGTT against Aven the figure was -2.22 (active); with GGACUUGGUUUAUGAAACATT against Kif9, -1.33.
Turning to GCAAGAGCUGAGUACUCUGTT against Ahsp, the z-score was -0.522.
Turning to CGAUAUGUGUUUGUAAUGGTT against Atp6v1d, the z-score is -0.853.
With GGAAGGUGCUAAAAAUAUATT against Pdhx, the z-score is 0.23.
In the case of GGUCAUACUCUAAUCGGACTT against Ctss it was 0.672; in that of CGCAACAGAUAGUAAAUAUTT against Ufsp2, -1.21.
On to GGAAACUUAAGCAAAUUCUTT against Gprc6a, for which the z-score is 3.11 (active).
Take GGCAAGGAUGAUGUCUUCGTT against Upk1a: the z-score is -1.33.
Take GGUAAUUUGUAAGGAACCCTT against Rpusd2: the z-score was -0.881.
With CCAAACGAAGGAAGCUGACTT against Taf6l the figure was -2.09 (active).
In the case of GCUAAAUUCUUUCCUGAAGTT against Rdx, the z-score is -1.
In the case of CCAAAAGGUUCGAGUUUCATT against Padi4 it was 1.57; in that of CCACUUUAAAGGCUCUUCUTT against H3c8, -2.17 (active).
Take GCCAAGUGCUACAACAUCCTT against Ifitm5: the z-score is -0.64.
In the case of GUUCUUAUAUAGGAUUGUGTT against Xkr9, the z-score is -0.782.
For the sequence GCAGUUUCGUUCCUACUCGTT against Cdkn2aipnl, the z-score was 0.796.
As for GGCUCUGUGACCAAGAUUUTT against Rtca, the z-score was -1.48.
GGGAAAAGAGAGUGGUGUATT against Rab27a: the z-score was -0.26.
In the case of GGACCUAGAGGACUAUAAATT against P3h2, the z-score was 0.894.
Regarding CCAAAGCUAGGUCAUUUUATT against Slc31a2, the z-score was 0.72.
In the case of GGCUAUGGAAAAAGAUAUGTT against Il21r it was -1.02; in that of GCAGGAAGUAAAAUCUCUUTT against Tmem183a, 0.707.
GGCAGAAUGGGCUUAUGUCTT against Trabd: the z-score was -2.54 (active).
Take GGUUUCUGGCUUUCCGUAGTT against Erf: the z-score is -0.0549.
In the case of GCACUUUGUGCUAUAUAAGTT against Mapk14 it was 0.616; in that of GCUAGUUAUCUAAUCUCUGTT against Nuak1, 2.79 (active); in that of GCCAAGUCUGCUUCACGAGTT against Nyap1, 1.82.
With GCCAUGGGUCUCAGAAAGATT against Zxda, the z-score was -0.247.
With GGUGCUGACUCCGACUAAATT against Nhsl1, the z-score is 1.2.
Consider GGAGACUUCAGUGCCUCUUTT against Slc16a11, for which the z-score was 2.45 (active).
For the sequence GGCUUUGAAGAAGAGCUUUTT against Atp6v0a4, the z-score was -0.775.
Regarding GGGCUGUGAUCAAACAUGGTT against Ano9, the z-score is -1.38.
As to GGUAACUGAUUGCUUAGAUTT against Smndc1, the z-score was 0.836.
With GGAACUUAAGACUUUCAAGTT against Abcf2 the figure was 0.904; with GGAGUUAGAAACUCAUUUUTT against Ppargc1b, 1.5.
With GGACAUGGAUCAAAGUUCATT against Zfp40 the figure was -0.645.
GGAACAGCAGCUUCCCUAATT against 4930555G01Rik: the z-score is -0.0144.
Turning to GGAGAGAAAAAAGUCUCUCTT against Olfr66, the z-score was 2.55 (active).
With GCACCUUAAUUCUUCGCCATT against Amigo2, the z-score was -0.638.
Consider GGGAAUCAACGCAAAGUUGTT against Pcdhga5, for which the z-score is -0.00294.
Take GGCAUGAGCGAGUUAAACCTT against Usp53: the z-score is 1.65.
Regarding GGGUUCUGGGAAGGUAUAUTT against Olfr705, the z-score was -2.54 (active).
Take CGGGAAGCAUCACUAUUUCTT against Nabp1: the z-score is -0.822.
As to GGAUUAUGGUCUCAUUGUCTT against Exd2, the z-score was 0.0549.
On to GGCUCUGGCCAUAUUUUGGTT against Olfr549, for which the z-score was -1.44.
For the sequence GGAACUUGAACUAAAAAUGTT against Eaf1, the z-score is 2.5 (active).
Consider GCCCAUGUUAGAGGUUUUGTT against Rsph3a, for which the z-score was 0.838.
With AAUAAAAGUGUCCUCUGUGTT against Olfr242 the figure was 0.202; with GGAAUUUGCUGCCCUCCUATT against Smad3, -0.206; with GGGUUUUUCAUAAACAAAGTT against Pdcd1lg2, -1.46.
For AUCGUGUUUGCUGUAUUUGTT against Olfr1258, the z-score was 0.33.
For the sequence GGACACCUACCAAAAGUUATT against Cd9, the z-score was 0.432.
For the sequence UCAUAGCAGAGAUUAGAAUTT against Hsfy2, the z-score is -0.951.
Regarding GGAUAAAAUUGCUUUACUGTT against Srek1ip1, the z-score was 2.63 (active).
Consider GGUACUACAAGCUAGCUGUTT against Scd4, for which the z-score is -0.114.
Turning to GCUAUGUCAUGGUUGGAACTT against Bag6, the z-score was 0.597.
As for CGUGUCUGAAGGACUACAATT against 1700052K11Rik, the z-score was 0.0454.
In the case of CGACACUCAAUGUGAACUUTT against Grtp1, the z-score is -0.881.
For GGUGAAGAAGAGUCUCAAATT against Mrnip, the z-score was 1.6.
Turning to GGCGGUUUCACCUAUACAATT against Rspo4, the z-score is 0.821.
Consider CGUUCUAUGGAAACUGGAGTT against Acot1, for which the z-score is 2.42 (active).
In the case of GCUACUCCCUGCAUAUUAGTT against Slamf9 it was -1.48; in that of CGGUAUGUUAUUUUGGUUGTT against Fam216a, -0.236; in that of GCAAGCGAUGGCACAUAGATT against Ap1g2, 1.03.
